We go through 8 compounds from PubChem BioAssay (NCI).

Test systems include HCT-15 colon; HT29 colon; SNB-75 CNS; SNB-19 CNS; U251 CNS; PC-3 prostate; SK-MEL-5 melanoma; LOX IMVI melanoma; SK-MEL-28 melanoma; SK-MEL-2 melanoma; EKVX NSCLC; SN12C renal; UO-31 renal; TK-10 renal; ACHN renal; CAKI-1 renal; A498 renal; CCRF-CEM leukemia; MOLT-4 leukemia; UACC-62 melanoma.
What all share (assay): NCI-60 one-dose screen, 48 h (100 = growth as untreated, 0 = no growth, -100 = all killed)
Holding throughout (conditions): 10 µM unless noted

SMILES strings stand for the structures. This is part of a sample that, as a whole, favours compounds with a hit. Of some 83,000 tested, about 20% had one in any assay.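 96-well plates, one dose, 48 hours. Percent growth reported; active if below 10.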 Values without a mark were called inactive. The source made the active and inactive calls.

As to `C#Cc1cccc(NC(=O)Nc2ccccc2NC(=O)CCl)c1`, the growth is -19.8% [8.25 µM] (active) with HCT-15 colon; -15.5% [8.25 µM] (active) with HT29 colon; -83.9% [8.25 µM] (active) in the assay with SNB-75 CNS; 19.7% [8.25 µM] in the assay with SNB-19 CNS; -85.2% [8.25 µM] (active) in the assay on U251 CNS; -29% [8.25 µM] (active) with PC-3 prostate. For the same compound, the growth in the assay with SK-MEL-5 melanoma is -94.8% [8.25 µM] (active); in the assay with LOX IMVI melanoma, -94.4% [8.25 µM] (active); in the assay on SK-MEL-28 melanoma, -10.4% [8.25 µM] (active); with SK-MEL-2 melanoma, -56% [8.25 µM] (active); with EKVX NSCLC it was 71.9% [8.25 µM]; in the assay on SN12C renal, -68.6% [8.25 µM] (active). The growth was -97.7% [8.25 µM] (active) in the assay on UO-31 renal; -27.8% [8.25 µM] (active) with TK-10 renal; -84.1% [8.25 µM] (active) in the assay on ACHN renal; -85.2% [8.25 µM] (active) in the assay with CAKI-1 renal; -93.4% [8.25 µM] (active) in the assay with A498 renal; 22.2% [8.25 µM] with CCRF-CEM leukemia. Also, the growth in the assay with MOLT-4 leukemia is 24.5% [8.25 µM].
On to `Cc1cccc2c1S/C(=C/c1ccc([N+](=O)[O-])cc1)C2=O`, for which the growth in the assay with HCT-15 colon is 100%; in the assay with HT29 colon, 92.5%; in the assay on SNB-75 CNS, 82.4%; in the assay on SNB-19 CNS, 98.4%; with U251 CNS, 78.4%; with PC-3 prostate it was 91.5%. The growth in the assay with SK-MEL-5 melanoma was 99.4%; in the assay with LOX IMVI melanoma it was 93.1%; in the assay with SK-MEL-28 melanoma it was 114%; in the assay on SK-MEL-2 melanoma it was 103%; in the assay with EKVX NSCLC, 103%; with SN12C renal, 98.8%. Besides, the growth is 80.4% with UO-31 renal; 166% in the assay on TK-10 renal; 102% in the assay on ACHN renal; 90.6% in the assay on CAKI-1 renal; 59.8% in the assay on A498 renal; 101% in the assay with CCRF-CEM leukemia. Further, the growth in the assay with MOLT-4 leukemia was 94.5%.
For `CCCCNC(=O)Oc1ccc(/C(=C(\C)c2ccc(Cl)cc2)c2ccc(OCCN3CCCCC3)cc2)cc1`, the growth in the assay with HCT-15 colon was 23.8%; with HT29 colon, 10.9%; in the assay with SNB-75 CNS, 80.3%; in the assay with SNB-19 CNS, 93.5%; in the assay with U251 CNS it was 59.3%; in the assay on PC-3 prostate, 63.8%. Besides, the growth in the assay on SK-MEL-5 melanoma was 74.2%; with LOX IMVI melanoma it was 79.8%; with SK-MEL-28 melanoma, 80.1%; with SK-MEL-2 melanoma, 98.6%; in the assay on EKVX NSCLC, 76.9%; with SN12C renal, 80.5%. In addition, the growth with UO-31 renal was 58.8%; in the assay with TK-10 renal, 87%; in the assay on ACHN renal, 94%; in the assay on CAKI-1 renal it was 92.5%; in the assay on CCRF-CEM leukemia, 72.7%; in the assay on MOLT-4 leukemia, 65.5%.
`Cn1cc(-c2cc3ncnc(Nc4ccc(CC(=O)Nc5cc(C(C)(C)C)nn5C)cc4)c3s2)cn1`: the growth is 54.8% in the assay with HCT-15 colon; 50% in the assay on HT29 colon; 56.3% in the assay on SNB-75 CNS; 95.7% in the assay on SNB-19 CNS; 61.2% in the assay with U251 CNS; 43.9% in the assay on PC-3 prostate. For the same compound, the growth with SK-MEL-5 melanoma was 49%; with UACC-62 melanoma, 33.5%; in the assay with SK-MEL-28 melanoma, 77.2%; in the assay on SK-MEL-2 melanoma it was 22.3%; in the assay with EKVX NSCLC, 84.6%; in the assay with SN12C renal, 26.4%. Further, the growth was 28.8% in the assay with UO-31 renal; 56.5% in the assay on TK-10 renal; 25.9% in the assay on ACHN renal; 19.3% in the assay with CAKI-1 renal; 13.7% in the assay with CCRF-CEM leukemia; 16.7% with MOLT-4 leukemia.
In the case of `COc1c(C2CC(=O)Nc3c2c(C)nn3-c2nc3ccccc3[nH]2)cc2c(c1OC)OCO2` (stereo not given), the growth is 37.2% with HCT-15 colon; 20.5% with HT29 colon; 44.2% with SNB-75 CNS; 49.6% in the assay with SNB-19 CNS; 31.5% in the assay with U251 CNS; 48.4% with PC-3 prostate. The growth is 31.9% in the assay on SK-MEL-5 melanoma; 55.2% in the assay with UACC-62 melanoma; 44.2% with SK-MEL-28 melanoma; 29.6% in the assay with SK-MEL-2 melanoma; 58% in the assay on EKVX NSCLC; 68.8% in the assay on SN12C renal. In addition, the growth is 45.4% in the assay with UO-31 renal; 66.9% in the assay on TK-10 renal; 55.8% in the assay with ACHN renal; 71.6% with CAKI-1 renal; 11.3% in the assay with CCRF-CEM leukemia.
`CCS(=O)(=O)c1ncnc2nc[nH]c12`: the growth is 101% in the assay with HCT-15 colon; 93.2% in the assay on HT29 colon; 90.9% with SNB-75 CNS; 97.9% with SNB-19 CNS; 95.6% in the assay on U251 CNS; 76.4% with PC-3 prostate. Also, the growth in the assay on SK-MEL-5 melanoma is 98.7%; with LOX IMVI melanoma it was 101%; in the assay with SK-MEL-28 melanoma it was 107%; in the assay on SK-MEL-2 melanoma, 100%; with EKVX NSCLC, 99.3%; in the assay on SN12C renal it was 94.5%. The growth was 92.6% in the assay on UO-31 renal; 98.2% in the assay on TK-10 renal; 106% in the assay with ACHN renal; 99.6% with CAKI-1 renal; 93.3% in the assay with CCRF-CEM leukemia; 103% in the assay with MOLT-4 leukemia.
Regarding `COC1=C(C)C(=O)c2c(c(CCCl)c3n2CCC3OC(C)=O)C1=O` (stereo not given), the growth in the assay on HCT-15 colon is 1.95% (active); with HT29 colon, -15.6% (active); in the assay with SNB-75 CNS, -44.6% (active); in the assay with SNB-19 CNS, 1.56% (active); with U251 CNS, -9.94% (active); in the assay with PC-3 prostate, -10.6% (active). The growth is -66.7% (active) with SK-MEL-5 melanoma; -71% (active) in the assay on UACC-62 melanoma; -32% (active) with SK-MEL-28 melanoma; -45.6% (active) in the assay on SK-MEL-2 melanoma; 0.0316% (active) with EKVX NSCLC; 3.34% (active) in the assay on SN12C renal. The growth with UO-31 renal was -60.9% (active); with TK-10 renal, -37.9% (active); with ACHN renal, -3.88% (active); in the assay on A498 renal, -87.8% (active); with CCRF-CEM leukemia, 50.2%; in the assay with MOLT-4 leukemia it was 34.4%.
Turning to `Cc1ccc(/C=C(\C#N)n2nc3cccc(F)c3n2)cc1`, the growth in the assay with HCT-15 colon was 82.6%; in the assay on HT29 colon it was 114%; in the assay on SNB-75 CNS it was 74.7%; in the assay with SNB-19 CNS it was 96.6%; in the assay on U251 CNS, 86.3%; with PC-3 prostate, 102%. Also, the growth was 89.9% with SK-MEL-5 melanoma; 86.2% in the assay on LOX IMVI melanoma; 96.2% in the assay on SK-MEL-28 melanoma; 95.5% in the assay with SK-MEL-2 melanoma; 83.5% in the assay on EKVX NSCLC; 95.3% with SN12C renal. The growth is 72.3% in the assay on UO-31 renal; 90.8% with TK-10 renal; 79.7% in the assay on ACHN renal; 58.8% in the assay with CAKI-1 renal; 56% in the assay on A498 renal; 104% with CCRF-CEM leukemia.
